This is a sample that favours compounds with a hit; in the whole collection about 2.4% have one here.
Pf gametocyte: P. falciparum stage V gametocyte viability inhibition; P. falciparum stage V gametocytes, ATP luminescence, 24 h; inhibition, % at 10.9 µM; 150,000 compounds, 0.065% hits;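 active = inhibition above the mean plus 3 SD of compounds within the control limits, set per campaign, cut at about 38% in these data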;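 note: 0% = DMSO wells and 100% = medium only without gametocytes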
MEKK2mut PB1 HTS: signal of MEK5 binding to mutant human MEKK2 PB1 domain; bead flow cytometry, Alexa488-MEK5 binding to MEKK2 mutant; 290,000 compounds, 0.35% hits; percent response, % at 10 µM; in the data active = percent response above about 24%, passing the limit was not always enough
MEKK3 PB1 HTS: MEKK3-MEK5 PB1 interaction, increase or decrease | bead-based flow cytometry, Alexa488-MEK5 binding to MEKK3; actives lie on both sides; 0 = blocked by unlabeled MEK5, 100 = vehicle | 290,000 compounds, 1.4% hits | Q99759 | binding response (% of control), % at 10 µM;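 active = binding response more than 3 SD above or below the average of its plate-row segment, actives on both sides; inconclusive = wells at one plate position flagged as instrument error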;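 note: Alexa488 bead fluorescence after subtracting the streptavidin-only scavenger bead signal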
Target sequence (Q99759 whole entry, looked up): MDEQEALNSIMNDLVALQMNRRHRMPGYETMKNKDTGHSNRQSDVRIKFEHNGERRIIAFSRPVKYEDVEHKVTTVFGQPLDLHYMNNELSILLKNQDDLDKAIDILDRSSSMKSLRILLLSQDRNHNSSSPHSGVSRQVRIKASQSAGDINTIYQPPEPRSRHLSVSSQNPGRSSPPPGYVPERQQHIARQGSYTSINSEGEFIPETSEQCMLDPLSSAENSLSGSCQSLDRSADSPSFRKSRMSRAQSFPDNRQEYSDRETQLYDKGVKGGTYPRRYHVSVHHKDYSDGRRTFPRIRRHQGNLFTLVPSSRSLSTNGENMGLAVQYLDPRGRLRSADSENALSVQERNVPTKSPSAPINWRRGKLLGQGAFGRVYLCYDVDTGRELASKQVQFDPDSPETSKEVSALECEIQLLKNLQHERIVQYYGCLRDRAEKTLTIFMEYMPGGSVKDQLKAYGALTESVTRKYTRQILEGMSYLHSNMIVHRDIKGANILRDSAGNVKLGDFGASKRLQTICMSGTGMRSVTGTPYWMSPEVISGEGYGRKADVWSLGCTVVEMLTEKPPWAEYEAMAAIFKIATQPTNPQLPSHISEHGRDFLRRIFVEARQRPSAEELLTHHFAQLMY
Arbovirus inh: blocks arbovirus infection; arbovirus infection cell-based antiviral screen; inhibition, % at 10 µM; 200,000 compounds, 0.37% hits; AID 1251; in the data active = inhibition above about 30%
MEKK2wt PB1 HTS: raises or lowers MEK5 binding to wildtype human MEKK2 PB1 domain; Q9Y2U5; bead flow cytometry, Alexa488-MEK5 binding to MEKK2 WT; actives lie on both sides; binding response (% of control), % at 10 µM; 290,000 compounds, 1.1% hits; AID 1531; in the data active = binding response below about 67% or above about 130%; inconclusive = no clear call, values can overlap the other calls; inactive = in between
Starred values were filed as active, the others as inactive; ? = inconclusive; . = not tested or not shown; [ ] = remark or other dose.

SMILES	Pf gametocyte	MEKK2mut PB1 HTS	MEKK3 PB1 HTS	Arbovirus inh	MEKK2wt PB1 HTS
O=C(O)CSc1cc(C(=O)c2ccccc2O)cn2c(=O)c3c(-c4ccccc4)csc3nc12	-2	-5	102	70*	92
COc1ccc(C2C=C(c3ccc(Br)s3)Nc3ncnn32)cc1OC (centres undefined)	.	-10	77	90*	85
Cc1cc(NC(=O)/C=C/c2ccccc2Cl)n(-c2nc3ccccc3[nH]2)n1	-19	1	150*	-13	117
CC(C)OC(=O)c1c2c(n3ccccc13)C(=O)c1ccccc1C2=O	-8	-46	94	-25	35*[inhibitor]
COc1cc(C(=O)N/N=C(\c2ccccc2)c2ccccn2)cc(OC)c1OC	-3	0	134*	-42	106
CCC(C)(C)c1ccc(OCCCC[n+]2cccc(C)c2C)c(C(C)(C)CC)c1	3	41	75	.	170*
COc1cc(O)c(C(CCN2CCCCC2)c2cc(OC)c(OC)c(OC)c2)c(OC)c1 (centres undefined)	.	3	94	.	90
C=CCn1cc(CN2CCC(C(=O)Nc3cccc(-c4cccc(Cl)c4)c3)CC2)c(C)n1	.	10	99	.	157*
CN(C(=S)Nc1ccc(Oc2ccccc2)cc1)c1ccc(O)cc1	-5	4	115	-31	105
COc1cc2c3nnc(-c4ccc(F)cc4)c-3cn(Cc3ccccc3F)c2cc1OC	5	-2	92	-5	100
CCOC(=O)c1sc(NC(=S)NC(=O)c2cccc(Cl)c2)c(C(=O)OCC)c1C	.	3	99	37*	99
COC(=O)c1c(SCc2ccc(C#N)cc2)nc(=O)[nH]c1C	.	5	106	78*	106
C#CCOCCOCCOCCNc1nc(N2CCN(C(=O)[C@H](CCC(=O)O)n3cc(C(N)CC(C)C)nn3)CC2)nc(N2CCN(C(=O)[C@H](Cc3cc4ccccc4[nH]3)n3cc(C(N)[C@H](C)CC)nn3)CC2)n1 (some centres undefined)	.	3	100	1	109
COc1ccc(C)cc1S(=O)(=O)Nc1ccc2c(c1)OCCO2	6	3	101	.	98
CCCc1nc(SCc2ccc(OCC)cc2)n[nH]1	.	-2	103	.	102
CCOc1ccc(NCc2cccn2-c2nnc(N3CCC(C(=O)NCCCN4CC(C)CC(C)C4)CC3)s2)cc1 (centres undefined)	.	23	105	.	137*
CC1CCCCN1S(=O)(=O)c1ccc(C(=O)N(CCCN(C)C)c2nc3ccc(Br)cc3s2)cc1 (centres undefined)	.	76*	117	.	258*
N#CCC(=O)Nc1ccc(C(=O)OCC(=O)Nc2ccccc2Sc2ccccc2)cc1	40*	8	106	-9	111
COC(=O)N1C/C=C\C(c2ccc(OC)cc2)N(Cc2ccc(F)cc2)C(=O)C1 (centres undefined)	.	3	96	.	94
CC(OC(=O)CNC(=O)c1ccc2ccccc2c1)C(=O)NC1CCCCC1C (centres undefined)	.	7	99	.	102
CN1CCN(c2ccccc2NC(=O)c2ccc(-c3ccccc3[N+](=O)[O-])o2)CC1	.	20	106	.	135*
CCn1cc(CN2CCCC(C(=O)Nc3cccc(-c4cc5ccccc5[nH]4)c3)C2)cn1 (centres undefined)	.	22	103	.	147*
O=C(CSc1nc2ccccc2c(=O)n1Cc1ccc(Cl)cc1)NCc1cccs1	8	-2	100	-6	96
O=C(c1ccc2c(c1)N(Cc1cccc(Cl)c1)C(=O)c1ccccc1S2(=O)=O)N1CCN(c2ccccn2)CC1	-5	-14	93	8	80
Cc1nnc2c3ccccc3c(-c3ccccc3)nn12	.	0	102	.	98
SMILES	Pf gametocyte	MEKK2mut PB1 HTS	MEKK3 PB1 HTS	Arbovirus inh	MEKK2wt PB1 HTS
COc1ccc(Cl)cc1NC(=O)C1COc2ccccc2O1 (centres undefined)	12	-4	98	32*	95
O=C1CC(c2ccc(Br)cc2)NC(c2ccc(Br)cc2)C1c1ccccc1 (centres undefined)	.	1	105	45*	103
COCCNC(=O)c1ccc(-n2c(SCc3ccncc3)nc3ccccc3c2=O)cc1	9	-7	93	-3	100
Cc1ccc(C)c(OCC(O)CN2CCC(CN3C(=O)c4cccc5cccc(c45)C3=O)CC2)c1 (centres undefined)	7	6	112	-43	162*
O=C(CNC(=O)c1ccco1)N/N=C/c1cccs1	20	21	106	.	104
O=C1c2ccccc2NC2(CCCC2)N1O	-23	15	110	17	113
Cc1ccc2c(CSc3nc4nc(C)cc(C)n4n3)cc(=O)oc2c1	.	-9	94	0	97
C#CCOCCOCCOCCNc1nc(N2CCN(C(=O)[C@H](CCCCN)n3cc(C(N)CC(C)C)nn3)CC2)nc(N2CCN(C(=O)[C@H](CCC(=O)O)n3cc(C(N)[C@H](C)CC)nn3)CC2)n1 (some centres undefined)	.	10	104	4	107
CC1CC(C)CN(CCCNC(=O)c2cc3c(s2)-c2ccccc2OC3)C1 (centres undefined)	.	25*	106	.	142*
COc1ccc(N2CCN(C(=O)NC(=O)c3ccccc3)CC2)cc1	.	8	104	.	107
O=C(O)c1ccc(Cn2ccc3ccccc32)o1	-4	4	105	.	104
COc1cc(C2CC(c3cccs3)=NN2C(=O)CCl)ccc1OC(F)F (centres undefined)	.	2	107	.	102
N/C(=N\OC(=O)c1ccc([N+](=O)[O-])cc1)c1ccc(Br)cc1	.	4	102	.	105
CCCn1c(C(C)Nc2nc(-c3cc(Cl)c(N)c(Cl)c3)cs2)nc2cc(Cl)c(N3CCCCC3)cc21 (centres undefined)	6	-2	101	.	95
Cc1cccc(NNC(N)=S)c1C	-12	18	105	-6	116
CN(C)CCCN(C(=O)c1ccc(C(=O)c2ccccc2)cc1)c1nc2c(F)cccc2s1	.	13	108	.	143*
O=C(CN1C(=O)NC2(CCCC2)C1=O)Nc1ccc(F)c([N+](=O)[O-])c1	.	-2	101	.	105
CCN1CCN(C(=O)c2cc3cc(F)ccc3[nH]2)CC1	.	12	105	.	105
COC1=C/C(=C/c2c(N)n3nc(-c4ccc(C)cc4)sc3nc2=O)C=CC1=O	6	4	107	32*	94
Cc1ccc(C)c(OCC(=O)Nc2ccc(S(=O)(=O)Nc3ncccn3)cc2)c1	.	-13	93	.	89
CCCCN(CC)C(=O)CSc1nc2c(sc(=S)n2-c2ccc(OCC)cc2)c(=O)[nH]1	7	-5	99	47*	95
Cc1ccc(N2C(=O)/C(=C\c3ccc(C(C)C)cc3)N=C2SC2CCOC2=O)cc1 (centres undefined)	9	10	100	39*	102
CCC(C)n1c(=S)[nH]c2ccccc2c1=O (centres undefined)	11	-12	96	-5	91
Cc1cc(C)c2c(=O)[nH]c(SCC(=O)c3ccc(C)c(C)c3)nc2n1	.	-1	110	35*	109
O=C1C2CCCN2c2ccc(S(=O)(=O)N3CCOCC3)cc2N1Cc1cccc(C(F)(F)F)c1 (centres undefined)	.	0	98	-2	-8.0*
CCC(C)c1ccc(NC(=O)CN(C)CC(=O)Nc2cccc(OC)c2)cc1 (centres undefined)	-1	-6	101	-10	-6.0*
COc1cc(/C=C(\C#N)c2nc3ccc(C)cc3[nH]2)cc([N+](=O)[O-])c1O	-19	-1	102	44*	99
CC1CCN(C(=O)CN2C(=O)C(C)(C)Oc3ccc(C(=O)NC(C)C)cc32)CC1	.	5	103	.	106

Screens deposited in PubChem BioAssay by several laboratories.
